For ten molecules, AC50 and outcome results are on record in PubChem BioAssay (EPA / NIEHS).

SMILES strings stand for the structures. Inconclusive results are not listed. Calls of active or inactive are those of the source. How the source made its calls: active means hit-call score of the fitted dose curve at least 0.9, where 1 is the maximum; inconclusive means response in the unintended direction; inactive means score below 0.9.

For this assay, the system named is guinea pig Muscarinic, Peripheral (Mperiperal) Receptor, Non-selective Binding, gene 100379235. The assay is described as follows: NVS_GPCR_gMPeripheral_NonSelective: NovaScreen (NVS) G Protein-Coupled Receptor Assay for guinea pig Muscarinic, Peripheral (Mperiperal) Receptor, Non-selective Binding (AID 2283250). As to the method:
NVS_GPCR_gMPeripheral_NonSelective is a biochemical, single-readout assay that uses extracted gene-proteins from Guinea pig bladder membranes in a tissue-based cell-free assay. Measurements were taken 1 hour after chemical dosing in a 48-well plate.NVS_GPCR_gMPeripheral_NonSelective is one of one assay component(s) measured or calculated from the NVS_GPCR_gMPeripheral_NonSelective assay. It is designed to make measurements of radioligand binding, a form of binding reporter, as detected with scintillation counting signals by Filter-based radiodetection technology.Data from the assay component NVS_GPCR_gMPeripheral_NonSelective was analyzed into 1 assay endpoint. This assay endpoint, NVS_GPCR_gMPeripheral_NonSelective, was analyzed in the positive analysis fitting direction relative to DMSO as the negative control and baseline of activity. Using a type of binding reporter, loss-of-signal activity can be used to understand changes in the binding as they relate to the gene Chrm3. Furthermore, this assay endpoint can be referred to as a primary readout, because the performed assay has only produced 1 assay endpoint. To generalize the intended target to other relatable targets, this assay endpoint is annotated to the gpcr intended target family, where the subfamily is rhodopsin-like receptor.
Binding assays used specific radioligands (tritiated, iodinated) with non-radioactive competitive displacement ligands in agonist or antagonist protocols (as indicated) and various reference compounds and inhibitors to titrate specific binding to receptors and transporters. Most enzyme assays (CYPs, kinases, phosphatases, proteases, HDACs) used recombinant protein and specific substrates (fluorescence mostly, some colorimetric and radioactive) and inhibitors, followed by a biochemical separation of substrate and product. All assays for the biochemical HTS were initially run in duplicate at a single concentration (10 uM for CYP450 assays and 25 uM for all others). Assay-chemical combinations meeting a pre-defined threshold (e.g., 30% inhibition and other criteria defined below) were then run in singleton concentration-response format with maximum concentration of 20 uM for CYPs and 50 uM for all others. Each assay was run with positive and negative controls, and concurrent controls on every plate. The follow-up (secondary) screen tested active chemical-pairs in concentration series, as well as a few additional assays not tested in the primary screen, some selected negative inactives, and several cases re-run in the concentration series for confirmatory purposes.
`CN(C)CCCN1c2ccccc2Sc2ccc(Cl)cc21`: the half-maximal activity concentration (AC50) is 1.66 µM (active).

`CCc1nc(N)nc(N)c1-c1ccc(Cl)cc1`: the outcome was inactive.

Turning to `CN(C)C(=O)NC1(c2ccccc2)CCN(CC[C@@]2(c3ccc(F)c(F)c3)CN(C(=O)c3ccccc3)CCO2)CC1`, the molecule was called inactive.

Turning to `COc1ccc(OC(F)(F)F)cc1CN[C@H]1CCCN[C@H]1c1ccccc1`, the concentration at half-maximal activity (AC50) was 25 µM (active).

In the case of `O=C(N[C@@H](c1ccccc1)[C@@H]1CCCCN1)c1cccc(C(F)(F)F)c1Cl`, the result was inactive.

`CCN(CC)CCOc1ccc(C(=C(Cl)c2ccccc2)c2ccccc2)cc1`: the half-maximal activity concentration (AC50) is 4.82 µM (active).

On to `CN(C)C(=O)NC1(c2ccccc2)CCN(CCC[C@]2(c3ccc(Cl)c(Cl)c3)CCCN(C(=O)c3ccccc3)C2)CC1`, for which the AC50 was 5.86 µM (active).

As to `CCCC[C@H]1CN(CC2CCOCC2)C(=O)OC12CCN(C1(C)CCN(C(=O)c3c(C)ncnc3C)CC1)CC2`, the half-maximal activity concentration (AC50) is 3.04 µM (active).

Turning to `NC(=Nc1ccccc1)Nc1ccccc1`, the molecule was called inactive.

For `CCCCCCCCCCCCCCOS(=O)(=O)O`, the half-maximal activity concentration (AC50) is 25 µM (active).
